Records with an inconclusive call do not appear. Active and inactive are the calls of the source. Unless noted, the call rests on the fitted dose curve; in most records, active means well fitted curve in the direction sought with a large enough effect; inconclusive means small, poorly fitted or top-dose-only effect, or another doubt; inactive means no such curve, though single readings can be large; an effect the other way counts as inactive or inconclusive.

The values that follow come from PubChem BioAssay (NCATS).

In assay [1] the target is Lysosomal acid glucosylceramidase (Homo sapiens) (UniProt P04062). The experiment in a line: Glucocerebrosidase-p2 (AID 348; in the data active means potency below about 10 µM; further: potency means the concentration at half of the fitted maximal effect). Particulars: purified GBA, blue fluorogenic substrate, 40 min. The procedure, abridged:
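Compounds titrated from 0.6 nM upwards against 0.2 nM enzyme in pH 5.9 citric acid/KH2PO4, taurocholate, tween-20; blue fluorogenic substrate 80 uM, 40 min room temperature, stopped and read Ex 365/Em 440 for AC50.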

Assay [2] is described as follows: AP1 Signaling Pathway (AID 357; active means well fitted curve in either direction with a large enough effect, not every such curve was filed as active;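 further: ME-180 reporter cells stimulated with EGF at its EC50 level; on the % scale 0 is the no-effect control and ±100 the full control effect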). Particulars: ME-180 AP-1-bla reporter, EGF-induced, beta-lactamase ratio, 5 h; at 7.69 µM (top of the series) unless noted. The procedure, abridged: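 In this screen, ME-180 cells in Opti-MEM with 0.5% dialyzed FBS received EC50 EGF and compound titrations for 5 h. AP-1 reporter beta-lactamase was detected via CCF4 ratio, giving AC50 for positive and negative modulators.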

The target of assay [3] is Cytochrome P450 1A2 (Homo sapiens) (UniProt P05177). The experiment in a line: p450-cyp1a2 (AID 410; calls by dose curve; further: potency means the concentration at half of the fitted maximal effect). The note with it: recombinant CYP1A2, luciferin-ME demethylation, luminescence; series mostly up to 57 µM. The gist of the method: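 Human CYP1A2 (20nM) demethylated Luciferin-ME at its Km (100uM) in 100mM KPO4. After 10 min compound preincubation, NADPH regeneration ran the reaction 60 min at room temperature. Luciferin was read by luminescence, normalized to 57 uM furafylline.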

Assay [4] is described as follows: NFAT Signaling Pathway (AID 444; active means well fitted curve in either direction with a large enough effect, not every such curve was filed as active;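 further: carbachol stimulus at about its EC50 of 1 µM final; on the % scale 0 is the no-effect control and ±100 the full control effect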). The note with it: Jurkat NFAT-bla M1, carbachol, beta-lactamase ratio, 5 h; at 7.69 µM (top of the series) unless noted. The procedure, abridged:
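Jurkat cells carrying an NFAT-driven β-lactamase reporter and co-transfected muscarinic M1 receptor were treated with compound plus carbachol (1 uM final, an EC50 level) for 5 h at 37 °C. CCF4 loading followed for 1 h at RT; 460/530 nm ratio gave %activity.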

Assay [5] is described as follows: Stat Signaling Pathway (AID 446; active means well fitted curve in either direction with a large enough effect, not every such curve was filed as active;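 further: ME-180 cervical cancer cells given 40 pM IL-6 alongside compound; SIE-controlled beta-lactamase reporter measured as 460/530 nm FRET emission ratio; on the % scale 0 is the no-effect control and ±100 the full control effect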). The note with it: ME-180 SIE beta-lactamase reporter, IL-6 stimulated, 5 h; at 7.69 µM (top of the series) unless noted. The gist of the method:
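ME-180 SIE-bla cells; overnight plating; cpd + IL-6 40 pM, 5 h, 37 C; LiveBLAzer 2.5 h RT; 460/530 nm emission ratio. Normalized to 300 pM IL-6 and 125 nM JAK inhibitor controls.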

The target in assay [6] is Glucocorticoid receptor (Homo sapiens) (UniProt P04150). The experiment in a line: GR-GFP Redistribution (AID 450;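 active means compounds whose dose series gives a full or clear partial fitted curve of increased nuclear translocation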; further: potency means the concentration at half of the fitted maximal effect). The note with it: U2OS GR-GFP nuclear translocation, laser cytometry, 2 h.
Assay [7] has the same target. Description: GR-EFC Redistribution (AID 451; calls by dose curve; further: potency means the concentration at half of the fitted maximal effect). The note with it: CHO-K1 GR-EFC translocation, beta-gal luminescence, 2 h. The procedure, abridged: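 CHO-K1 cells stably expressing nuclear-localized β-gal enzyme acceptor and GR fused C-terminally to the enzyme donor fragment; ligand-driven nuclear translocation restores β-gal by complementation. Compounds titrated up to 46 uM final, 2 h at 37 °C; luminescence read.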

Assay [8] deals with Mitogen-activated protein kinase 10 (Mus musculus) (UniProt Q61831). Description: JNK3 AlphaScreen Assay (AID 530; active means well fitted curve in either direction with a large enough effect, not every such curve was filed as active;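 further: kinase came from lysate of stimulated human HepG2 cells; on the % scale 0 is the no-effect control and ±100 the full control effect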). The note with it: JNK3 lysate, c-Jun phosphorylation; series mostly up to 57.1 µM. The gist of the method: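 JNK3 came from HepG2 lysates pre-activated with IL-1beta and TNF-alpha and phosphorylated biotinylated GST-cJun (1-79) at 10 uM ATP, pH 7.6, room temperature. Compounds were titrated. AlphaScreen signal used anti-phospho-cJun (Ser73) antibody.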
A general note: In Alpha technology, singlet oxygen from a donor bead excites a nearby acceptor bead.

Assay [9] has as its target 3',5'-cyclic-AMP phosphodiesterase 4B (Homo sapiens) (UniProt Q07343). The experiment in a line: qHTS Assay for Inhibitors of PDE-IV (AID 607; active means well fitted activation curve with a large enough effect in the main read-out, with a control signal flat, not every such curve was filed as active; further: % of control where 0% means no effect). Particulars: HEK293 ACTOne CNG channel cells, membrane potential fluorescence; series mostly up to 22.9 µM. The procedure, abridged:
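ACTOne HEK293 cells carry a modified cAMP-gated CNG channel and express endogenous PDE4; plated 1000 cells/well, compounds up to 22.9 uM final. Membrane-potential dye fluorescence (ex 535/em 590) was read; parental cells received 10 uM forskolin + 100 uM RO 20-1724.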

In assay [10] the target is Cytochrome P450 3A4 (Homo sapiens) (UniProt P08684). Description: qHTS Assay for Inhibitors and Substrates of Cytochrome P450 3A4 (AID 884). Further: on the % scale 0 is the no-effect control and ±100 the full control effect; nearly all actives have a fitted effect of over 50% in size. The note with it: recombinant CYP3A4, Luciferin-PPXE luminescence; series mostly up to 57.1 µM. The procedure, abridged:
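20 nM human CYP3A4 with 25 uM Luciferin-PPXE (at KM) in 200 mM KPO4, preincubated 10 min with compound; NADPH regeneration started a 60 min RT reaction. Luciferin detected by luminescence, normalized to 57 uM ketoconazole as full inhibition.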
For orientation: Quantitative high-throughput screening tests each substance at several concentrations.

Assay [11] in a line: qHTS Assay for Lipid Storage Modulators (AID 1519; calls by dose curve; further: potency means the concentration at half of the fitted maximal effect). The note with it: Drosophila S3 cells, BODIPY lipid droplet/cell ratio, laser cytometry, cells loaded with oleic acid; for activity change, negative = inhibition: at 57.5 µM (top of the series). The gist of the method:
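Cells seeded at 5,000 per well were treated with compounds over a concentration series and loaded with oleic acid (400 uM, as added). Lipid droplet fluorescence (488 nm excitation, 500-530 nm channel) was read by laser-scanning cytometry and normalized to 20 uM Triacsin C.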

The target of assay [12] is Dual specificity protein kinase CLK4 (Homo sapiens) (UniProt Q9HAZ1). The experiment in a line: qHTS Assay for Inhibitors of CDC-like Kinase 4 (Kinase-Glo Assay) (AID 1770). Further: on the % scale 0 is the no-effect control and ±100 the full control effect; nearly all actives have a fitted effect of over 65% in size. The note with it: recombinant Clk4, Kinase-Glo ATP depletion luminescence; series mostly up to 66.7 µM. The gist of the method:
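Substrate mix (RS peptide 100 uM, ATP 1 uM) dispensed, compound pinned in, then Clk4 added to 25 nM final. Incubated 4.5 h at RT; Kinase-Glo reagent added, luminescence read after 5 min.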

Assay [13] shares this target. Description: qHTS Assay for Inhibitors of CDC-like Kinase 4 (ADP-Glo Assay) (AID 1771). Further: on the % scale 0 is the no-effect control and ±100 the full control effect; nearly all actives have a fitted effect of over 70% in size. The note with it: recombinant CLK4, ADP-Glo luminescence; series mostly up to 80 µM. The gist of the method: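 Clk4 (25 nM) was incubated 1 hr at room temperature with 100 uM RS repeat peptide and 1 uM ATP in buffer with 2 mM MgCl2, 0.5 mM EGTA, 2.5 mM DTT. ADP formed was quantified by ADP-Glo luminescence.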

The target is the same in assay [14]. Description: qHTS Assay for Inhibitors of CDC-like Kinase 4 (ADP-FP Assay) (AID 1795). Further: on the % scale 0 is the no-effect control and ±100 the full control effect; nearly all actives have a fitted effect of over 60% in size. Particulars: Transcreener ADP fluorescence polarization; series mostly up to 50 µM. The gist of the method:
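Clk4 6.25 nM; RS peptide 100 uM; ATP 1 uM; 25 mM Tris pH 7.5, 10 mM MgCl2; 1 h reaction. ADP detected via antibody/orange tracer FP displacement; TG003 positive control.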

Assay [15] addresses Ubiquitin carboxyl-terminal hydrolase 1 (Homo sapiens) (UniProt O94782). Description: Inhibitors of USP1/UAF1: Pilot qHTS (AID 504865).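 Further: rhodamine fluorescence freed from ubiquitin-rhodamine substrate followed over time; top concentration of the series differs between compounds; on the % scale 0 is the no-effect control and ±100 the full control effect; nearly all actives have a fitted effect of over 35% in size.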 Particulars: purified USP1/UAF1, Ub-rhodamine cleavage fluorescence; series mostly up to 54.9 µM. The gist of the method: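 In 50mM HEPES pH 7.8 containing 0.5mM EDTA, 1mM TCEP, 0.1 mg/ml BSA and 0.01% Tween-20, 1nM USP1/UAF1 is exposed to compound for 15 min, then Ub-Rho (150nM final) is added and fluorescence is read over time.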

A short description of assay [16]: Primary qHTS for small molecule stabilizers of the endoplasmic reticulum resident proteome: Secreted ER Calcium Modulated Protein (SERCaMP) assay (AID 1508630). Further: on the % scale 0 is the no-effect control and ±100 the full control effect. The note with it: SH-SY5Y GLuc-SERCaMP (Gaussia luciferase released on ER calcium loss) secretion, thapsigargin, luminescence; series mostly up to 38.4 µM. The gist of the method:
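GLuc-SERCaMP-expressing SH-SY5Y cells, pretreated 16 h with compound, are challenged with thapsigargin to empty ER calcium stores; after 4 h, coelenterazine is added directly to the medium and luminescence is imaged.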

Assay [17] can be described thus: qHTS Assay for Identification of Small Molecule Agonists for Hypoxia Response Element Signaling Pathway (AID 914; active means well fitted activation curve with a large enough effect in the signal ratio, with a control signal flat, not every such curve was filed as active; the % refers to the signal ratio; further: % of control where 0% means no effect). Particulars: ME-180 (cervical carcinoma) HRE-bla reporter, beta-lactamase ratio, CoCl2, 17 h; activation: stronger effect = higher value. The procedure, abridged:
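HRE-bla ME-180 cells, overnight plating in Opti-MEM with 0.5% dialyzed FBS; cpd titration + EC50 CoCl2, 17 h, 37 degrees Celsius; CCF4 2.5 h RT; 460/530 nm ratio; AC50.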

Assay [18] concerns the target Cytochrome P450 3A4 (Homo sapiens) (UniProt P08684). Description: qHTS Assay for Activators of Cytochrome P450 3A4 (AID 885). Further: nearly all actives have a fitted effect of over 65% in size. The note with it: recombinant CYP3A4, Luciferin-PPXE luminescence, 60 min; series mostly up to 57.1 µM. The procedure, abridged: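 20nM CYP3A4 + 25uM Luciferin-PPXE (=KM), 200mM KPO4; cpd 10 min RT; NADPH regen, 60 min RT; stop w/ detection buffer, 20 min; luminescence. Normalized to 57 uM ketoconazole.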

Assay [19] deals with Cytochrome P450 2C19 (Homo sapiens) (UniProt P33261). The experiment in a line: qHTS Assay for Inhibitors and Substrates of Cytochrome P450 2C19 (AID 899). Further: on the % scale 0 is the no-effect control and ±100 the full control effect; nearly all actives have a fitted effect of over 60% in size. Particulars: recombinant CYP2C19, luciferin-H EGE luminescence; series mostly up to 57.1 µM. The gist of the method: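 Human CYP2C19 (5nM) with Luciferin-H EGE at 10uM (its KM) in 50mM KPO4 was preincubated with compound for 10 min at 37C. NADPH regeneration started a 60 min 37C reaction. Luciferin was read by luminescence, normalized to 57uM ketoconazole.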

[20] abbreviates: measured here: cell count channel max response.
Where [21] appears, read: measured here: lipid channel max response.

Cytochrome P450 1A2 (Homo sapiens), sequence (P05177 whole entry, looked up): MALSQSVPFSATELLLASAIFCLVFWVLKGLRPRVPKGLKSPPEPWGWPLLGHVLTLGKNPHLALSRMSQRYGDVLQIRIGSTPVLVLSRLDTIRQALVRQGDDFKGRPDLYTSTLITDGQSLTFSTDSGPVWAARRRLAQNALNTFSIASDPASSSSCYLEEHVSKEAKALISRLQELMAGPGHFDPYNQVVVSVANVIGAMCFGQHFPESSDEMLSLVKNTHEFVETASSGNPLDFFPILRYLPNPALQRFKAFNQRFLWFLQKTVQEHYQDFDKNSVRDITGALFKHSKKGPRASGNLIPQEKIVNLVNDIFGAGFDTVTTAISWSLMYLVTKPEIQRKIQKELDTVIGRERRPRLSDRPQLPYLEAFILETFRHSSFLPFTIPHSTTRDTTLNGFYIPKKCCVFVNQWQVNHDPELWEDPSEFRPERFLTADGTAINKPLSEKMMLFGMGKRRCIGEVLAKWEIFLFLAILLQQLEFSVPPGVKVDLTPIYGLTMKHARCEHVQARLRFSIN
Glucocorticoid receptor (Homo sapiens), sequence (P04150 whole entry, looked up, the tested form may be a part): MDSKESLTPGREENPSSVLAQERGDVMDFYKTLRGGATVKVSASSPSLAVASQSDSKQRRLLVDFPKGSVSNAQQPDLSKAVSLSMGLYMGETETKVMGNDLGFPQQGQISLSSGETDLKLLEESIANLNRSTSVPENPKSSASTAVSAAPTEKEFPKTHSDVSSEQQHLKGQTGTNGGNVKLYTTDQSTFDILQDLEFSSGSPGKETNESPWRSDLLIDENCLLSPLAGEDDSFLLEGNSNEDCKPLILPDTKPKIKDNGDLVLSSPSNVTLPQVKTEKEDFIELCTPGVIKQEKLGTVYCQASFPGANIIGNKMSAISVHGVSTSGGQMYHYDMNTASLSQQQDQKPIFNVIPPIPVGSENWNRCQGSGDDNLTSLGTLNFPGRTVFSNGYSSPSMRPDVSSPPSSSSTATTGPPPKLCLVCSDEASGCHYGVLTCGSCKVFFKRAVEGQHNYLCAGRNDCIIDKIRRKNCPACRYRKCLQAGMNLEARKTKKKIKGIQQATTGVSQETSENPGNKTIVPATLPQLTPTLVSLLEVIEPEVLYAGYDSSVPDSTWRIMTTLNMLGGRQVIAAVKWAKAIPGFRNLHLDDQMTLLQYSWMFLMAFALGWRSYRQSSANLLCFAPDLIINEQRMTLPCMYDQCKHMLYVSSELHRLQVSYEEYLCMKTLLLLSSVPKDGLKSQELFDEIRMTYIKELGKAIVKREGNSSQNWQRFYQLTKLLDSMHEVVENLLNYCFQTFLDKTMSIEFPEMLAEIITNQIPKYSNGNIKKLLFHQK
Dual specificity protein kinase CLK4 (Homo sapiens), sequence (Q9HAZ1 whole entry, looked up): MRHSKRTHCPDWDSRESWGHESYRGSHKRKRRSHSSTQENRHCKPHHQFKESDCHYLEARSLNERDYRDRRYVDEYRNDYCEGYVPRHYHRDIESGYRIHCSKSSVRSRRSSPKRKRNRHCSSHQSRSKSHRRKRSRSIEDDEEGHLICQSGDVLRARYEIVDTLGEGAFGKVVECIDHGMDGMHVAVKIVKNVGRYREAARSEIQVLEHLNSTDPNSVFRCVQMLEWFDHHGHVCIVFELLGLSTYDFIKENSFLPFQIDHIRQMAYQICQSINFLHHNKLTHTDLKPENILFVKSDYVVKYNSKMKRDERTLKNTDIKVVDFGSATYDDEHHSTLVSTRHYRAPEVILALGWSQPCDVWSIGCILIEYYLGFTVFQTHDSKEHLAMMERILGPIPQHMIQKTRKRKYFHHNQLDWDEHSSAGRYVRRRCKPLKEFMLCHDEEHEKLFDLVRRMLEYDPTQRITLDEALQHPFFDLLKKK
Ubiquitin carboxyl-terminal hydrolase 1 (Homo sapiens), sequence (O94782 whole entry, looked up): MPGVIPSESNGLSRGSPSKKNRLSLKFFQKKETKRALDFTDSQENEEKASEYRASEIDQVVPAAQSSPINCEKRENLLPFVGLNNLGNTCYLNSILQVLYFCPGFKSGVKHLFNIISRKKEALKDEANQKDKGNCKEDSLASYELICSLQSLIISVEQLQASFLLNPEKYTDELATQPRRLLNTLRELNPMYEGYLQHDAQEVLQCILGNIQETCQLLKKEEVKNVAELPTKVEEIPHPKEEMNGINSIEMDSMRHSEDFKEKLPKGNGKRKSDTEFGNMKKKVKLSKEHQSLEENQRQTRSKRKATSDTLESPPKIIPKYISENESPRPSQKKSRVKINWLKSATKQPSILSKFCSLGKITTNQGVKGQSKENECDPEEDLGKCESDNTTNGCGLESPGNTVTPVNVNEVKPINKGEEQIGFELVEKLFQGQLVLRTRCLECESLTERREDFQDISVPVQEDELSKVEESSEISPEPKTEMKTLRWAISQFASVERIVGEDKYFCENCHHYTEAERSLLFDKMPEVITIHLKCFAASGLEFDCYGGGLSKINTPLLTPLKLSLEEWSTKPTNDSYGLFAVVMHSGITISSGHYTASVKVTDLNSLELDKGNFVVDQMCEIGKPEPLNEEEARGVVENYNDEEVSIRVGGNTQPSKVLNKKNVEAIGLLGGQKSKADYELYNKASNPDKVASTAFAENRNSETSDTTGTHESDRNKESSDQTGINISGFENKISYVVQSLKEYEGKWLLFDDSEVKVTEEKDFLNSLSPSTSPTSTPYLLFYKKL
Cytochrome P450 3A4 (Homo sapiens), sequence (P08684 whole entry, looked up): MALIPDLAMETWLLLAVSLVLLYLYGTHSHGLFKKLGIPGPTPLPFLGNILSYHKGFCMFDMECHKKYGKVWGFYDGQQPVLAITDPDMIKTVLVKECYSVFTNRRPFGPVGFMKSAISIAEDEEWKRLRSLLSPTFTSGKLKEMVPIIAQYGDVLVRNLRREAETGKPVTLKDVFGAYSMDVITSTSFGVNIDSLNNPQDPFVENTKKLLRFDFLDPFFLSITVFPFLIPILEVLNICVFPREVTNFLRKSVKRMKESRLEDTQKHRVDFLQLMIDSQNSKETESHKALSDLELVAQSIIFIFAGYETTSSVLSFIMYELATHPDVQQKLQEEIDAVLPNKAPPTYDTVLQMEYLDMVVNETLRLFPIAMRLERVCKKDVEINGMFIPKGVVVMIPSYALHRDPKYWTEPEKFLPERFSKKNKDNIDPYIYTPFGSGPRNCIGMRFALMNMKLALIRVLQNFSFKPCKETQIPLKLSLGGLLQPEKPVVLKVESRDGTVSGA
3',5'-cyclic-AMP phosphodiesterase 4B (Homo sapiens), sequence (Q07343 whole entry, looked up): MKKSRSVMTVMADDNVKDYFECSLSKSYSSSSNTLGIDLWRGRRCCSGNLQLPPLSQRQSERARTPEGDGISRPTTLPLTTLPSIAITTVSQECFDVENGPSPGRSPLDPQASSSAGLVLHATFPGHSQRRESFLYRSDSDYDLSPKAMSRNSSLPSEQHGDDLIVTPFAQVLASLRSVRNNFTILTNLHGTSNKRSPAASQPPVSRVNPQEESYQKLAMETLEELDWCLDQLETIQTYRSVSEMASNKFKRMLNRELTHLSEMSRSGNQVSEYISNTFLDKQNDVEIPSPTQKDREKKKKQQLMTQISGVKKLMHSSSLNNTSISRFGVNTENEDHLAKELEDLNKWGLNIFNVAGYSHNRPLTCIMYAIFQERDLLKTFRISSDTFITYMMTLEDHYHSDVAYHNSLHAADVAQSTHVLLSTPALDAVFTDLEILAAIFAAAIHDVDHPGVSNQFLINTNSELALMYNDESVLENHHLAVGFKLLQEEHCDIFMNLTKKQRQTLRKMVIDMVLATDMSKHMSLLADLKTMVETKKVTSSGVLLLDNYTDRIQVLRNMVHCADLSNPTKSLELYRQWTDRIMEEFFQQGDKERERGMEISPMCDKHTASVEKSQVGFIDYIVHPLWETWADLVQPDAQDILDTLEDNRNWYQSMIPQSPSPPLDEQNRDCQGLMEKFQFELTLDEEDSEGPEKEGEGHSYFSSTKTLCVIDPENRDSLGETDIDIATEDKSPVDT
Lysosomal acid glucosylceramidase (Homo sapiens), sequence (P04062 whole entry, looked up): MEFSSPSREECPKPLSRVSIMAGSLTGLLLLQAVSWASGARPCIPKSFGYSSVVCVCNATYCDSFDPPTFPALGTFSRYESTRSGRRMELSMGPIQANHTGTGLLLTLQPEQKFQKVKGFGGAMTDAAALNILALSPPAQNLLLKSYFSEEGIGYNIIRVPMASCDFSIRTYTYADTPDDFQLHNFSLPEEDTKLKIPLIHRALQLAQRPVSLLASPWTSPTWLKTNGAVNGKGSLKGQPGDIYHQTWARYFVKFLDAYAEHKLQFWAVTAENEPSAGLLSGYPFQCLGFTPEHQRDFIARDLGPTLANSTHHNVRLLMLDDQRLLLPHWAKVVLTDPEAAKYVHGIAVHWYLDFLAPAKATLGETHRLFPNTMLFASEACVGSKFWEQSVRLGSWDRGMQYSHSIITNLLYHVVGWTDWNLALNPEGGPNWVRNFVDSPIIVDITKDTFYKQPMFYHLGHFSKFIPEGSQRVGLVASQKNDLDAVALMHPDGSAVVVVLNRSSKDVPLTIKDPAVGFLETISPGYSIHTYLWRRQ
Cytochrome P450 2C19 (Homo sapiens), sequence (P33261 whole entry, looked up): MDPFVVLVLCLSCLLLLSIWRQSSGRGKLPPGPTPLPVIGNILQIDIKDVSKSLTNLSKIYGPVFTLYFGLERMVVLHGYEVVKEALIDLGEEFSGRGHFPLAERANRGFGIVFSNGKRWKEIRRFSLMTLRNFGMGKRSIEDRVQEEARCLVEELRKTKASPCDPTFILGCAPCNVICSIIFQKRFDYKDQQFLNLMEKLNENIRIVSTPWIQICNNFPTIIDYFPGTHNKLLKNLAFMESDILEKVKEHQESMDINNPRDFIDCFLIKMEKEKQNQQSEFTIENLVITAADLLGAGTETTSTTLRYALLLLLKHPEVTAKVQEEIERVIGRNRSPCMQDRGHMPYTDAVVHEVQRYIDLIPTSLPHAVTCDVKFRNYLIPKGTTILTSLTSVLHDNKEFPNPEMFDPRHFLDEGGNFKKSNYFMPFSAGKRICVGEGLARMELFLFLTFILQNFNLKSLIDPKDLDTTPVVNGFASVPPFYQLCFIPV

As to `N#Cc1cccc(-c2nc3cnc(Oc4cccc(Cl)c4)nc3n(C3CC3)c2=O)c1`, the Potency in assay [1] is > 11.4 µM (inactive); in assay [3], 2.51 µM (active); in assay [6] it was > 9.22 µM (inactive); in assay [7], > 46 µM (inactive). Also, the activity change, negative = inhibition is -1.53% (inactive) in assay [2], 12.5% (inactive) in [4] and -3.65% (inactive) in [11]. Further, the activity, negative = inhibition in assay [5] was -10.1% (inactive). The call in [8] was inactive. For the same compound, the Potency entry in [9], in assay [10], in [12], in [13], in assay [14] and in [15] was “inactive” in each case. For the same compound, the Potency entry in [16] was “inactive”. Besides, the max response in assay [11] (setting [20]) worked out at 11%; in assay [11] (setting [21]), 8.29%.
Consider `Cc1nc2cnc(N(C)C)nc2n(C2CC2)c1=O`, for which the Potency in assay [1] was > 11.4 µM (inactive); in assay [3], 3.98 µM (active); in [6] it was > 9.22 µM (inactive); in assay [7], > 46 µM (inactive). Besides, the activity change, negative = inhibition in assay [2] is -20% (inactive); in assay [4], 4.63% (inactive); in assay [11], 5.93% (inactive). The activity, negative = inhibition in assay [5] was -4.62% (inactive). The compound was called inactive in assay [8]. For the same compound, the Potency entry in [9], in assay [12], in [13], in assay [14], in assay [15] and in [16] was “inactive” in each case. Further, the activation in [17] was 9.86% (inactive). Besides, the max response turned out to be 14.1% in assay [11] (setting [20]) and 18.5% in assay [11] (setting [21]).
Take `Cc1cnc(CNc2ccnc(-c3c(C)noc3C)n2)cn1`: the Potency is > 11.4 µM (inactive) in assay [1], 12.6 µM (active) in assay [3], > 46 µM (inactive) in assay [6] and > 46 µM (inactive) in [7]. For the same compound, the activity change, negative = inhibition in [2] is 1.51% (inactive); in assay [4], 10.3% (inactive); in assay [11], 7.48% (inactive). Also, the activity, negative = inhibition in assay [5] is 1.5% (inactive). In assay [8], the compound was called inactive. Besides, the Potency entry in [9], in assay [18], in assay [12], in assay [13], in assay [14] and in [15] was “inactive” in each case. Besides, in assay [16], the Potency result was “inactive”. Also, the max response was determined as 24.6% in [11] (setting [20]) and 37.5% in [11] (setting [21]).
For `Cn1cc(-c2nc3cnc(N4CCOCC4)nc3n(C3CC3)c2=O)c2ccccc21`, the Potency in [1] was > 11.4 µM (inactive); in assay [3] it was 3.16 µM (active); in assay [6], > 9.22 µM (inactive); in [7] it was > 46 µM (inactive). In addition, the activity change, negative = inhibition in [2] is -18.1% (inactive); in assay [4] it was -15.3% (inactive); in assay [11], 8.36% (inactive). Besides, the activity, negative = inhibition in assay [5] is 11.5% (inactive). For the same compound, the compound was classed as inactive in assay [8]. Further, the Potency result in assay [9], in [18], in assay [19], in assay [12], in [13] and in [14] was “inactive” throughout. For the same compound, the Potency result in assay [15] and in assay [16] was “inactive” throughout. The figures for the max response in [11] (setting [20]) and in assay [11] (setting [21]) were 17.1% and 23.9%, respectively.
In the case of `O=c1c(-c2ccc(F)cc2)nc2cnc(Nc3ccccc3)nc2n1C[C@H]1CCCO1`, in assay [11], the Potency was 3.55 µM (active).
Turning to `Cc1nc2cnc(Nc3ccccc3)nc2n(Cc2ccc(F)cc2)c1=O`, the figures for the Potency in assay [1], in [6] and in [7] were > 11.4 µM (inactive), > 9.22 µM (inactive) and > 46 µM (inactive), respectively. Moreover, the activity change, negative = inhibition in assay [2] is -12.8% (inactive); in [4], -23.6% (inactive); in assay [11] it was 1.06% (inactive). For the same compound, the activity, negative = inhibition in assay [5] was 2.69% (inactive). Moreover, the call in [8] was inactive. Also, the Potency result in assay [9], in assay [12], in assay [13], in assay [14], in assay [15] and in assay [16] was “inactive” throughout. Besides, the max response in assay [11] (setting [20]) turned out to be 7.11%; in assay [11] (setting [21]), 6.57%.
